Assay outcomes from PubChem BioAssay.
Hits are enriched below; roughly 2.4% of the tested compounds scored in any of these assays.
m5-HT2A agonist – activates the mouse 5-HT2A serotonin receptor. P35363. activation, % at 7.6 µM. actives 0.66% (n = 360,000). CHO-K1 mHTR2A beta-arrestin complementation, luminescence; percent of 30 µM serotonin response;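 active = activation above a run cutoff, the mean activation of all tested compounds plus 3 SD, cut at about 14% in these data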;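 note: 0% = plate median of compound wells and 100% = 30 µM serotonin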
Target sequence (P35363 whole entry, looked up): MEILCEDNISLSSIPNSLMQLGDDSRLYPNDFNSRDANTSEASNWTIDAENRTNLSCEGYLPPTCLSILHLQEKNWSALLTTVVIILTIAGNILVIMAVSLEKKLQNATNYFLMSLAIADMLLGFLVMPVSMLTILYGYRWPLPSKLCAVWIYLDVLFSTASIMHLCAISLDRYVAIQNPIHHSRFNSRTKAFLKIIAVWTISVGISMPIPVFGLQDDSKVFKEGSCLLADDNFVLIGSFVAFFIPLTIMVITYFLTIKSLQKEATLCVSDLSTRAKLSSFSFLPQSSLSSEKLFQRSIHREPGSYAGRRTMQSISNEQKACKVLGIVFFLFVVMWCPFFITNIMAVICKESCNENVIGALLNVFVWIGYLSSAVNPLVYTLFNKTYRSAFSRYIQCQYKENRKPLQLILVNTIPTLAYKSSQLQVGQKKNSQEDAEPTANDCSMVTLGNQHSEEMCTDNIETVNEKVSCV
NOD2-RIPK2 inh – NOD2-RIPK2 protein interaction inhibition | actives 0.38% (n = 360,000) | CHO BLA complementation NOD2-RIPK2, CCF4 ratio | AID 624267 | inhibition, % at 4.98 µM | O43353; in the data active = inhibition above about 21%;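 note: 0% = vehicle only and 100% = reference blocker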
TLR9-MyD88 inh – blocks human TLR9 binding to MyD88; actives 0.21% (n = 340,000); inhibition, % at 4.98 µM; CHO BLA complementation TLR9-MyD88, CCF4 FRET ratio; Q9NR96+Q99836;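 active = inhibition above the mean over all tested compounds plus 3 SD, cut at about 21% in these data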;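 note: 0% = DMSO only wells and 100% = clavulanate BLA inhibitor control wells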
TMEM16A inh – inhibitors of mouse TMEM16A calcium-activated chloride channel; Q8BHY3; HEK293 TMEM16A/YFP iodide influx fluorescence, ionomycin; normalized B-score (activity score, 25-100; higher = stronger inhibition) at 10 µM; actives 1.2% (n = 310,000); AID 588511;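 active = ratio plate-corrected score three or more library SD toward inhibition, starting fluorescence score within five deviations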;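 note: score derived from kinetic fluorescence span divided by baseline fluorescence per well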
TLR4-MyD88 BLA – blocks binding of human TLR4 to MyD88. O00206+Q99836. HeLa CL3-4 TLR4/MyD88 BLA complementation, FRET ratio. AID 861. inhibition, % at 8.4 µM. actives 0.18% (n = 200,000); in the data active = inhibition above about 25%;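 note: 0% = vehicle and 100% = reference inhibitor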
ANO1 activ – activators or potentiators of mouse TMEM16A chloride channel. AID 623877. Q8BHY3. actives 0.3% (n = 340,000). B-score at 10 µM. HEK293 TMEM16A/YFP-H148Q/I152L, iodide quench fluorescence; stronger effect = lower value;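 active = fluorescence-ratio B-score plate-corrected deviation score at least 3 library SD below zero, with starting fluorescence score within 5 deviations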;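 note: channel opened by trigger with iodide after compound preincubation; score built on the fluorescence ratio of max minus min over baseline; more negative score means more quench and so TMEM16A activation or potentiation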
OPRM1 ag – counter-screen for mouse HTR2A agonists: human mu opioid receptor agonists | shares compounds with m5-HT2A agonist | U2OS OPRM1 beta-arrestin PathHunter, luminescence; DMSO 0%, DAMGO 9.3 µM 100% | activation, % at 9.3 µM | actives 5.3% (n = 2,300) | AID 624380;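 active = mean activation above the mean of DMSO-only wells plus 3 SD, cut at about 0.5% in these data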
m5-HT2A ag conf – mouse HTR2A agonism confirmed; AID 624381; shares compounds with m5-HT2A agonist; activation, % at 7.6 µM; actives 19% (n = 2,300); CHO-K1 PathHunter beta-arrestin recruitment, luminescence; DMSO 0%, 30 µM serotonin 100%;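 active = mean activation across triplicates above the hit threshold derived in the original primary screen, cut at about 15% in these data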
Starred values were filed as active, the others as inactive; i = inactive; · = no result given.

SMILES	m5-HT2A agonist	NOD2-RIPK2 inh	TLR9-MyD88 inh	TMEM16A inh	TLR4-MyD88 BLA	ANO1 activ	OPRM1 ag	m5-HT2A ag conf
Cc1[nH]nc2c1C1(CCN(Cc3ccccc3)CC1)C(C#N)=C(N)O2	9.1	-2.7	-12.1	i	-6.3	i	·	·
Cc1ccc(S(=O)(=O)N(C)c2ccc(C(=O)Nc3ccccc3C(=O)N3CCOCC3)cc2)cc1	-4.1	-2.9	8.3	i	·	i	·	·
Cc1ccc(NC(=O)CSc2nc3ccccc3c(=O)n2CCCN2CCCCC2)cc1C	15.6*	4.1	-7.1	i	-8.6	i	-0.4	11.6
COC(=O)c1ccc(CSc2ncnc3ccccc23)o1	1.1	-10.4	-6.7	i	-15.0	i	·	·
CCOC(=O)[C@H]1[C@H]2COc3ccccc3[C@@H]2N2C(=O)c3cc(F)c(F)cc3NC(=O)[C@@]12C	14.7*	2.4	-3.3	i	·	i	-0.1	1.9
O=C(Nc1cccc2nsnc12)c1ccc(-c2cccc(Cl)c2)o1	15.7*	2.1	-7.7	i	-13.0	i	-0.1	-0.1
CCN(CC)CCC(c1cc(OC)c(OC)c(OC)c1)c1c(OC)cc(OC)c2ccc(=O)oc12 (configuration not stated)	-4.7	-4.5	-6.8	i	·	i	·	·
Cc1cccc(N2CC(C(=O)Nc3nnc(SCC(=O)Nc4cc(C)on4)s3)CC2=O)c1 (configuration not stated)	7.9	-9.5	-20.1	i	12.4	i	·	·
CCOC(=O)NC(=O)COC(=O)CCCc1nc2ccccc2s1	0.9	-15.6	7.9	i	-4.8	i	·	·
CN1C(=O)NC(c2ccc(O)cc2)C2=C1CN(c1ccc(O)cc1)C2=O (configuration not stated)	20.5*	-5.8	3.2	i	17.9	i	-0.6	-4.1
COc1ccc(CC(=O)OCC(=O)NC2CCCCC2)cc1OC	20.4*	-10.9	5.9	·	·	i	-0.5	-2.2
c1ccc(COc2cccc(-c3cc4nc(NCCN5CCOCC5)ccn4n3)c2)cc1	-7.7	-3.2	·	·	·	·	·	·
O=C(COC(=O)c1ccc2c(c1)OCCO2)Nc1ccc(F)cc1F	1.9	-0.6	-11.6	·	·	i	·	·
Cc1ccc(/C=N/NC(=O)c2c[nH]c3ccccc23)o1	-0.9	-7.4	6.4	i	-9.0	i	·	·
CN(Cc1ccccc1)S(=O)(=O)c1ccc(OCC(=O)NCc2ccccn2)cc1	17.6*	2.4	0.6	i	·	i	-0.6	-4.8
COc1cc(/C=C(\C#N)c2nc3ccccc3s2)ccc1OCC(=O)Nc1ccccc1	3.1	-8.2	6.6	i	-5.7	i	·	·
COc1ccc(C(=O)OCc2ccc(C)cc2)cc1S(=O)(=O)N1CCOCC1	18.3*	7.2	1.7	·	·	i	-0.3	-2.9
COc1ccc(NC(=O)CSc2nc3ccccc3c(=O)n2CCCN2CCOCC2)c(OC)c1	38.9*	-5.8	-6.2	i	-5.0	i	-0.6	12.5
CCC(c1nnnn1-c1ccc(OC)cc1)N1CCN(C/C=C/c2ccccc2)CC1 (configuration not stated)	14.5*	1.4	·	·	·	·	-0.5	24.4*
COc1ccc(CN2CCN(C(=O)c3ccco3)CC2)cc1	25.3*	-6.0	7.1	i	2.5	i	-0.6	102.6*
CC1CC(C)CN(C(=O)c2ccc3nc[nH]c3c2)C1 (configuration not stated)	15.8*	-7.8	2.8	i	·	i	-0.6	-2.8
CC(C)(C)N(Cc1ccc2c(c1)OCO2)C(=O)/C=C\S(=O)c1ccccc1 (configuration not stated)	19.3*	11.1	-7.6	·	·	i	-0.6	2.1
Cc1ccc(C)c(C(=O)CCC(=O)Nc2cccnc2)c1	15.1*	-6.7	7.6	i	-8.1	i	-0.5	-0.3
CN(C)CCCNS(=O)(=O)c1ccc(-n2nnc3ccccc32)c([N+](=O)[O-])c1	-5.1	-0.2	-3.0	i	·	i	·	·
CC1CC(=O)Nc2ccccc2N1S(=O)(=O)c1ccc(C(F)(F)F)cc1 (configuration not stated)	-2.3	6.2	7.2	i	·	i	·	·
SMILES	m5-HT2A agonist	NOD2-RIPK2 inh	TLR9-MyD88 inh	TMEM16A inh	TLR4-MyD88 BLA	ANO1 activ	OPRM1 ag	m5-HT2A ag conf
C[C@@H](NC(=O)Cn1cnc2c(OCc3ccccc3)ncnc21)c1cccc2ccccc12	15.7*	-9.6	-1.7	·	·	i	·	-0.8
CNc1c(C(=O)O)ccc2c1C(=O)c1ccccc1C2=O	-1.6	-9.7	-2.9	i	-8.6	i	·	·
O=C(NS(=O)(=O)c1ccc(Cl)cc1)c1ccccc1	14.7*	-5.1	-10.1	i	-2.6	i	-0.4	-0.3
CC(=O)c1cc(C#N)c(N2CCOCC2)nc1C	-0.6	8.8	-0.3	i	-3.5	i	·	·
O=C(COc1ccc(C(=O)c2ccccc2)cc1)NC1CCCCCC1	-4.4	2.2	-2.3	i	-6.8	i	·	·
C[n+]1ccc(C(=O)NCCC[N+](C)(C)C)cc1/C=N/O	-0.9	5.5	-9.2	i	0.9	i	·	·
CCCOC(=O)C(C)Sc1n[nH]c(=O)[nH]c1=O (configuration not stated)	14.4*	-7.7	-3.5	i	-0.6	i	-0.6	-2.5
CCc1ccccc1NC(=O)c1cc(S(=O)(=O)N2CCc3ccccc32)cn1C	27.5*	-4.4	-3.3	i	·	i	0.7*	-2.0
CC(OC(=O)c1cccnc1SCc1cc(=O)n2ccccc2n1)c1ccccn1 (configuration not stated)	1.1	-28.7	9.2	i	0.0	i	·	·
O=S(=O)(NCC1(N2CCOCC2)CCCCC1)c1ccccc1Cl	-0.9	10.1	-5.5	i	·	i	·	·
Cc1[nH]c2ccccc2c1C(=O)CSC(=S)N(C)C1CCCCC1	-1.3	7.6	1.0	i	-2.9	i	·	·
Cc1cccc(NC(=O)CSc2nnc(-c3ccc(S(=O)(=O)N4CCOCC4)cc3)n2C)c1	28.9*	-21.6	-2.2	i	-0.3	i	0.8*	0.5
CCCc1cc(=O)[nH]c(SCC(=O)N2c3ccccc3CC2C)n1 (configuration not stated)	14.5*	-11.9	-5.4	·	·	i	-0.4	-3.6
CCOP(=O)(c1ccccc1)C(O)c1ccccc1 (configuration not stated)	0.1	-7.3	10.4	i	4.4	i	·	·
Clc1ccc(CN2CCN(c3ncccn3)CC2)c(Cl)c1	15.9*	-3.0	-2.7	i	·	i	-0.2	102.7*
COc1ccccc1C(=O)COC(=O)c1cc(S(=O)(=O)N2CCCCC2)ccc1N1CCOCC1	17.5*	-6.2	-9.1	i	·	i	-0.3	-0.7
